Laboratory results as given in ChEMBL document CHEMBL3433997, “St. Jude Leishmania screening dataset” (2016).

The compounds below were run against Solute carrier family 2, facilitated glucose transporter member 1 (Homo sapiens) (UniProt P11166) (assay: ST_JUDE_LEISH: Cytotoxicity at 2uM final concentration against transgenic Leishmania Mexicana promastigotes LmGLUT1 that are glucose transport deficient and complemented with the human glucose transporter GLUT1. Activity is measured by DNA content using SYBR green in vitro).
Chain of Solute carrier family 2, facilitated glucose transporter member 1 (Homo sapiens) (P11166 whole entry): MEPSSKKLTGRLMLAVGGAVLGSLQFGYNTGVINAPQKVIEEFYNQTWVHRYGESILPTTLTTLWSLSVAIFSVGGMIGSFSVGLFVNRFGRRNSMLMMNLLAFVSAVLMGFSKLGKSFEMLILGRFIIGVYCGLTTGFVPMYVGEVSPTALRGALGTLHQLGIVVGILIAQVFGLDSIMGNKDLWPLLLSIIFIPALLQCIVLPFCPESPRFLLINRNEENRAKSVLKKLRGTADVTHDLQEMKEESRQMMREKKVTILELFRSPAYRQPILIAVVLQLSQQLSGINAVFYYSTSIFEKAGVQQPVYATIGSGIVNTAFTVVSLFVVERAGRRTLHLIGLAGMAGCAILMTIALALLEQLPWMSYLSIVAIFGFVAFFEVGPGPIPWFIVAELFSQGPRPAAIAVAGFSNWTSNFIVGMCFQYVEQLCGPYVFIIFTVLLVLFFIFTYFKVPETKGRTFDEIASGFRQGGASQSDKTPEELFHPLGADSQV
Assay type: functional

For OC(CNCc1ccccc1OCc1ccccc1)c1cccc(Cl)c1 (stereo not given), which inhibition is on record?
Its inhibition is 5.6%.

Cc1cccc2nc(-c3ccc(-c4cccc(CN5CCC(CCN6CCCCC6)CC5)c4)s3)[nH]c12 was tested. Which inhibition did it give?
Its inhibition is -0.21%.

Which inhibition does the source give for CC(C)Cc1ccc(N2CCN(CCCCNC(=O)c3ccc(NC(=O)c4ccc(Cl)c(Cl)c4)cc3)CC2)cc1 here?
Its inhibition is 1.28%.

How did the inhibition turn out when O=C1NC(=O)C(c2ccc(Cl)cc2)=C1Nc1cccc(S(=O)(=O)C(F)(F)F)c1 was run?
Its inhibition is 1.37%.

Fc1ccc2c(NN=Cc3ccccc3F)ccnc2c1 was tested. Which inhibition did it give?
Its inhibition is 0.28%.

With Cc1cc(N[C@@H](Cc2ccccc2)C(=O)NCCOc2ccccc2)nc(NCCc2ccccn2)n1 as the compound, how does the inhibition read?
The inhibition was 6.81%.

With CCN(CC)CCCC(C)N/C(=N\c1ccccc1Br)Nc1ccc(C#N)cc1O (stereo not given) as the compound, how does the inhibition read?
Its inhibition is 1.03%.

Which inhibition does the source give for COc1ccccc1CNc1ncc(-c2ccsc2)c(-c2nccs2)n1 here?
The inhibition was 0.14%.

CCc1ccc(NC(=O)N(CCCn2ccnc2)Cc2csc(-c3ccc(CNCc4ccccc4)cc3)n2)cc1 was tested. Which inhibition did it give?
Its inhibition is 2.66%.

Which inhibition does the source give for CN(C)CCN1CCN(CCCN2c3ccccc3Sc3ccc(C(F)(F)F)cc32)CC1 here?
Its inhibition is 3.37%.

CCC(C(C)C)n1ccc2c3c(N)nc(N)nc3ccc21 (stereo not given) was tested. Which inhibition did it give?
The inhibition was 81.6%.

Which inhibition does the source give for Cc1cccc2c1NC(=O)/C2=N/NC(=S)N(C)C here?
Its inhibition is 1.53%.

Which inhibition does the source give for O=C(c1cc2cccc([N+](=O)[O-])c2[nH]1)N1CCC(CCN2CCC(c3c[nH]c4ccccc34)CC2)CC1 here?
The inhibition was 1.52%.

For Cc1[nH]c(C)c(-c2ccc(-c3ccc(C(F)(F)F)cc3C(F)(F)F)nc2)c(=O)c1Br, which inhibition is on record?
Its inhibition is -0.49%.

For Fc1ccc(CNc2ncc(-c3ccsc3)c(-c3nccs3)n2)cc1, which inhibition is on record?
The inhibition was 0.01%.

For CC(O)CNc1nc2ccccc2n1CC(=O)Nc1cccc(C(=O)Nc2cccc(C(F)(F)F)c2)c1 (stereo not given), which inhibition is on record?
The inhibition was 1.41%.

With O=S(=O)(c1cc2ccccc2s1)N(CCC(O)(C(F)(F)F)C(F)(F)F)Cc1cccc(O)c1 as the compound, how does the inhibition read?
The inhibition was -0.29%.

O=C(NCCN1CCOCC1)c1csc(C2CCCN(C(=O)c3ccc(O)c(-c4cc(Cl)cc(Cl)c4)c3)C2)n1 (stereo not given) was tested. Which inhibition did it give?
The inhibition was 8.92%.

O=C(NCCCCN1CCC(c2ccc3c(c2OCCN2CCCC2)CCCC3)CC1)c1ccc(-c2ccc(C(F)(F)F)cc2)cc1 was tested. Which inhibition did it give?
Its inhibition is 3.42%.

O=C(Nc1ccc2c(c1)CCN2C1CCN(Cc2cccc3cc[nH]c23)C1)c1ccco1 (stereo not given) was tested. Which inhibition did it give?
Its inhibition is 0.46%.

O=C(Nc1cccc(-c2ccc(-c3nc4ccccc4[nH]3)cc2)c1)c1ccncc1 was tested. Which inhibition did it give?
The inhibition was 8.95%.

COc1ccc2nc(C)cc(N/N=C/c3ccccc3[N+](=O)[O-])c2c1 was tested. Which inhibition did it give?
Its inhibition is 2.3%.

O=C(NCCNc1ccnc(Nc2ccc(F)cc2)n1)c1cc2ccccc2s1 was tested. Which inhibition did it give?
Its inhibition is 5.85%.

For Cc1cc(=NN=Cc2ccccc2)c2cc(C(F)(F)F)ccc2[nH]1, which inhibition is on record?
Its inhibition is 8.02%.

With Nc1nc(-c2ccc3c(Nc4ccc(F)c(Cl)c4)ccnc3c2)cs1 as the compound, how does the inhibition read?
Its inhibition is 3.22%.

With Clc1ccc(Nc2nc3ccc(Cl)cc3nc2Nc2ccc(Cl)cc2)cc1 as the compound, how does the inhibition read?
The inhibition was 7.56%.

CCCc1cc(Cc2cnc(N)nc2N)cc2c1OC(C)(C)C2 was tested. Which inhibition did it give?
Its inhibition is 5.74%.

Which inhibition does the source give for CN1CCN(c2ccnc3cc4c(cc23)N(Cc2ccccc2)CC4)CC1 here?
The inhibition was -1.34%.

How did the inhibition turn out when c1ccc(-c2nc(NC3CCCCC3)cc(C3CC3)n2)nc1 was run?
Its inhibition is 1.84%.

How did the inhibition turn out when CCOc1ccc(NC(=O)c2cccc(CN3CCCN(Cc4cccc(O)c4)CC3)c2)cc1 was run?
The inhibition was -0.94%.

Which inhibition does the source give for Cc1c(C(C)(C)C)ccc2nc(N)nc(N)c12 here?
Its inhibition is 64%.

How did the inhibition turn out when CN1CCCC(COc2cc3c(cc2Br)CCN3C(=O)Nc2ccc(-c3ccncc3)c(Cl)c2)C1 (stereo not given) was run?
Its inhibition is 9.37%.

CCCCCCN1CCCN(Cc2ccc(C(=O)Nc3ccc(C(C)C)cc3)cc2)CC1 was tested. Which inhibition did it give?
The inhibition was 5.84%.

CC(C)(C)C1=CC(=NNC(=O)c2ccncc2)C=C(C(C)(C)C)C1=O was tested. Which inhibition did it give?
Its inhibition is 11.8%.

Which inhibition does the source give for COc1cc(CS(C)(=O)=O)ccc1Nc1nccc(-c2c(-c3cccc(NC(=O)c4c(F)cccc4F)c3)nn3ccccc23)n1 here?
The inhibition was 13.5%.

How did the inhibition turn out when O=C(/C=C/c1ccc(Cl)c(Cl)c1)NCC1CCN(Cc2ccc(O)cc2)CC1 was run?
Its inhibition is 69.6%.

With COc1ccc(C2=C(Nc3ccc4oc5ccccc5c4c3)c3ccccc3C2=O)cc1 as the compound, how does the inhibition read?
Its inhibition is 0.72%.

For O=C(Nc1ccc2ccccc2c1)c1ccc(CN2CCC(Cc3ccccc3)CC2)cc1, which inhibition is on record?
The inhibition was -2.67%.

For CC(C)CNC(=O)c1ccc(-c2cccc(CN3CCC(N4CCCC4)CC3)c2)nc1, which inhibition is on record?
Its inhibition is 2.51%.

Which inhibition does the source give for N#CCCN1CCN(Cc2ccc(-c3cccc(-c4nc5cc(F)ccc5[nH]4)c3)cc2)CC1 here?
Its inhibition is 2.61%.

The compounds below were run against Hexose transporter 1 (Plasmodium falciparum) (UniProt O97467) (assay: ST_JUDE_LEISH: Cytotoxicity at 2uM final concentration against transgenic Leishmania Mexicana promastigotes LmPfHT that are glucose transport deficient and complemented with the Plasmodium falciparum hexose transporter. Activity is measured by DNA content using SYBR green in vitro).
Assay type: functional

Which inhibition does the source give for OC(CNCc1ccccc1OCc1ccccc1)c1cccc(Cl)c1 (stereo not given) here?
The inhibition was 4.24%.

With Cc1cccc2nc(-c3ccc(-c4cccc(CN5CCC(CCN6CCCCC6)CC5)c4)s3)[nH]c12 as the compound, how does the inhibition read?
The inhibition was 0.87%.

How did the inhibition turn out when CC(C)Cc1ccc(N2CCN(CCCCNC(=O)c3ccc(NC(=O)c4ccc(Cl)c(Cl)c4)cc3)CC2)cc1 was run?
The inhibition was 1.46%.

O=C1NC(=O)C(c2ccc(Cl)cc2)=C1Nc1cccc(S(=O)(=O)C(F)(F)F)c1 was tested. Which inhibition did it give?
The inhibition was 0.65%.

Which inhibition does the source give for Fc1ccc2c(NN=Cc3ccccc3F)ccnc2c1 here?
The inhibition was -0.28%.

For Cc1cc(N[C@@H](Cc2ccccc2)C(=O)NCCOc2ccccc2)nc(NCCc2ccccn2)n1, which inhibition is on record?
Its inhibition is 6.41%.

How did the inhibition turn out when CCN(CC)CCCC(C)N/C(=N\c1ccccc1Br)Nc1ccc(C#N)cc1O (stereo not given) was run?
The inhibition was 0.06%.

Which inhibition does the source give for COc1ccccc1CNc1ncc(-c2ccsc2)c(-c2nccs2)n1 here?
The inhibition was 0.8%.

CCc1ccc(NC(=O)N(CCCn2ccnc2)Cc2csc(-c3ccc(CNCc4ccccc4)cc3)n2)cc1 was tested. Which inhibition did it give?
The inhibition was 2.93%.

Which inhibition does the source give for CN(C)CCN1CCN(CCCN2c3ccccc3Sc3ccc(C(F)(F)F)cc32)CC1 here?
The inhibition was 3.77%.

How did the inhibition turn out when CCC(C(C)C)n1ccc2c3c(N)nc(N)nc3ccc21 (stereo not given) was run?
The inhibition was 84.6%.

Cc1cccc2c1NC(=O)/C2=N/NC(=S)N(C)C was tested. Which inhibition did it give?
The inhibition was 4.53%.

With O=C(c1cc2cccc([N+](=O)[O-])c2[nH]1)N1CCC(CCN2CCC(c3c[nH]c4ccccc34)CC2)CC1 as the compound, how does the inhibition read?
Its inhibition is 12.8%.

With Cc1[nH]c(C)c(-c2ccc(-c3ccc(C(F)(F)F)cc3C(F)(F)F)nc2)c(=O)c1Br as the compound, how does the inhibition read?
The inhibition was -2.4%.

Fc1ccc(CNc2ncc(-c3ccsc3)c(-c3nccs3)n2)cc1 was tested. Which inhibition did it give?
The inhibition was 4.04%.

For CC(O)CNc1nc2ccccc2n1CC(=O)Nc1cccc(C(=O)Nc2cccc(C(F)(F)F)c2)c1 (stereo not given), which inhibition is on record?
Its inhibition is 1.81%.

With O=S(=O)(c1cc2ccccc2s1)N(CCC(O)(C(F)(F)F)C(F)(F)F)Cc1cccc(O)c1 as the compound, how does the inhibition read?
The inhibition was -1.09%.

Which inhibition does the source give for O=C(NCCN1CCOCC1)c1csc(C2CCCN(C(=O)c3ccc(O)c(-c4cc(Cl)cc(Cl)c4)c3)C2)n1 (stereo not given) here?
Its inhibition is 1.79%.

How did the inhibition turn out when O=C(NCCCCN1CCC(c2ccc3c(c2OCCN2CCCC2)CCCC3)CC1)c1ccc(-c2ccc(C(F)(F)F)cc2)cc1 was run?
Its inhibition is 5.87%.

With O=C(Nc1ccc2c(c1)CCN2C1CCN(Cc2cccc3cc[nH]c23)C1)c1ccco1 (stereo not given) as the compound, how does the inhibition read?
The inhibition was -0.85%.

For O=C(Nc1cccc(-c2ccc(-c3nc4ccccc4[nH]3)cc2)c1)c1ccncc1, which inhibition is on record?
Its inhibition is 4.33%.

For COc1ccc2nc(C)cc(N/N=C/c3ccccc3[N+](=O)[O-])c2c1, which inhibition is on record?
The inhibition was 2.99%.

For O=C(NCCNc1ccnc(Nc2ccc(F)cc2)n1)c1cc2ccccc2s1, which inhibition is on record?
The inhibition was 7.62%.

With Cc1cc(=NN=Cc2ccccc2)c2cc(C(F)(F)F)ccc2[nH]1 as the compound, how does the inhibition read?
The inhibition was 8.87%.

Which inhibition does the source give for Nc1nc(-c2ccc3c(Nc4ccc(F)c(Cl)c4)ccnc3c2)cs1 here?
The inhibition was 4.08%.

How did the inhibition turn out when Clc1ccc(Nc2nc3ccc(Cl)cc3nc2Nc2ccc(Cl)cc2)cc1 was run?
The inhibition was 6.73%.

With CCCc1cc(Cc2cnc(N)nc2N)cc2c1OC(C)(C)C2 as the compound, how does the inhibition read?
The inhibition was 3.03%.

Which inhibition does the source give for CN1CCN(c2ccnc3cc4c(cc23)N(Cc2ccccc2)CC4)CC1 here?
The inhibition was -0.13%.

Which inhibition does the source give for c1ccc(-c2nc(NC3CCCCC3)cc(C3CC3)n2)nc1 here?
Its inhibition is 1.91%.

With CCOc1ccc(NC(=O)c2cccc(CN3CCCN(Cc4cccc(O)c4)CC3)c2)cc1 as the compound, how does the inhibition read?
The inhibition was 0.07%.

With Cc1c(C(C)(C)C)ccc2nc(N)nc(N)c12 as the compound, how does the inhibition read?
Its inhibition is 63.5%.

Which inhibition does the source give for CN1CCCC(COc2cc3c(cc2Br)CCN3C(=O)Nc2ccc(-c3ccncc3)c(Cl)c2)C1 (stereo not given) here?
The inhibition was 5.78%.

For CCCCCCN1CCCN(Cc2ccc(C(=O)Nc3ccc(C(C)C)cc3)cc2)CC1, which inhibition is on record?
Its inhibition is 7.26%.

CC(C)(C)C1=CC(=NNC(=O)c2ccncc2)C=C(C(C)(C)C)C1=O was tested. Which inhibition did it give?
Its inhibition is 14%.

With COc1cc(CS(C)(=O)=O)ccc1Nc1nccc(-c2c(-c3cccc(NC(=O)c4c(F)cccc4F)c3)nn3ccccc23)n1 as the compound, how does the inhibition read?
Its inhibition is 20.7%.

For O=C(/C=C/c1ccc(Cl)c(Cl)c1)NCC1CCN(Cc2ccc(O)cc2)CC1, which inhibition is on record?
The inhibition was 57.8%.

COc1ccc(C2=C(Nc3ccc4oc5ccccc5c4c3)c3ccccc3C2=O)cc1 was tested. Which inhibition did it give?
Its inhibition is -0.17%.

O=C(Nc1ccc2ccccc2c1)c1ccc(CN2CCC(Cc3ccccc3)CC2)cc1 was tested. Which inhibition did it give?
Its inhibition is -3.63%.

How did the inhibition turn out when CC(C)CNC(=O)c1ccc(-c2cccc(CN3CCC(N4CCCC4)CC3)c2)nc1 was run?
The inhibition was 2.17%.

With N#CCCN1CCN(Cc2ccc(-c3cccc(-c4nc5cc(F)ccc5[nH]4)c3)cc2)CC1 as the compound, how does the inhibition read?
Its inhibition is 2.18%.
